According to PubChem BioAssay AID1159580 (chemical genetic matrix, 2015):
Where “and” joins values, the source holds several entries; their conditions need not be identical. Identical values can stand only once. The campaign covered roughly 5,500 compounds. About 2,000 (36%) were called active. Inconclusive results (about 18%) are left out. Cut-off read from the data, not from the text of the source: active = normalized growth mostly below about 0.91 (no sharp cut-off); inconclusive = no clear call, values can overlap the other calls; inactive = mostly above about 0.92. This is one part of the list.

Experiment: chemical genetic growth profiling, strain panel (AID 1159580);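 note: tested at 20 µM; growth read once vehicle control cultures reached saturation at 30 °C; 1 = growth at the plate median or of vehicle wells; lower values mean less growth of the strain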
Conditions: S. cerevisiae deletion strains, growth OD

Measured: normalized growth

CC(CCC(=O)O)[C@H]1CCC2C3CC[C@@H]4CC(=O)CC[C@]4(C)C3C=C[C@@]21C (stereo not given in full)
active: locus YDL035C, strain GPR1, active compounds read low 0.832 | locus YGL078C, strain dbp3, active compounds read low 0.87 | locus YKL009W, strain mrt4, active compounds read low 0.809 | locus YOR184W, strain ser1, active compounds read low 0.795
inactive: locus YBR021W, strain FUR4, active compounds read low 0.906 | locus YBR229C, strain ROT2, active compounds read low 1.03 | locus YCL029C, strain bik1, active compounds read low 0.984 | locus YDL074C, strain BRE1, active compounds read low 0.992 | locus YDL101C, strain DUN1, active compounds read low 1.02 | locus YDL185W, strain tfp1, active compounds read low 1.02 | locus YDL192W, strain arf1, active compounds read low 1 | locus YDR101C, strain arx1, active compounds read low 0.967 | locus YDR162C, strain NBP2, active compounds read low 0.999 | locus YDR318W, strain mcm21, active compounds read low 0.982 | locus YDR388W, active compounds read low 1.01 | locus YDR502C, strain sam2, active compounds read low 0.928 | locus YEL061C, strain CIN8, active compounds read low 1.03 | locus YER110C, active compounds read low 1.05 | locus YER155C, strain BEM2, active compounds read low 1.06 | locus YER167W, strain BCK2, active compounds read low 1.05 | locus YGL086W, strain mad1, active compounds read low 0.971 | locus YGL248W, strain PDE1, active compounds read low 0.963 | locus YGR078C, strain PAC10, active compounds read low 1.02 | locus YGR135W, strain pre9, active compounds read low 0.953 | locus YGR229C, strain SMI1, active compounds read low 0.904 | locus YGR252W, strain gcn5, active compounds read low 0.779 | locus YHR030C, strain SLT2, active compounds read low 1.06 and 0.918 | locus YHR079C, strain IRE1 (second series), active compounds read low 1.03 | locus YHR079C, strain IRE1, active compounds read low 0.944 | locus YHR094C, strain hxt1, active compounds read low 1.03 | locus YHR129C, strain ARP1, active compounds read low 1.04 | locus YHR200W, strain rpn10, active compounds read low 1.03 | locus YIL066C, strain RNR3, active compounds read low 1.02 | locus YIL073C, strain SPO22, active compounds read low 0.955 | locus YIL125W, strain kgd1, active compounds read low 0.98 | locus YIR030C, strain dcg1, active compounds read low 1.02 | locus YJL095W, strain BCK1, active compounds read low 0.959 and 0.937 | locus YJL134W, strain LCB3, active compounds read low 1.05 | locus YJL168C, strain set2, active compounds read low 1.03 | locus YJL187C, strain SWE1 (second series), active compounds read low 0.986 | locus YJR043C, strain POL32, active compounds read low 0.985 | locus YJR066W, strain TOR1, active compounds read low 0.893 | locus YKL068W, active compounds read low 1.04 | locus YKL085W, strain MDH1 (second series), active compounds read low 1.03 | locus YKL085W, strain MDH1, active compounds read low 1.03 | locus YKL190W, strain CNB1, active compounds read low 1.04 | locus YKR001C, strain vps1, active compounds read low 0.955 | locus YLR039C, strain RIC1, active compounds read low 0.953 | locus YLR058C, strain SHM2, active compounds read low 1.01 | locus YLR102C, strain apc9, active compounds read low 1.03 | locus YLR113W, strain HOG1, active compounds read low 0.882 | locus YLR262C, strain YPT6, active compounds read low 0.895 | locus YLR268W, strain sec22, active compounds read low 0.949 | locus YLR330W, strain CHS5, active compounds read low 1.04 | locus YLR342W, strain FKS1 (second series), active compounds read low 0.87 | locus YLR371W, strain rom2, active compounds read low 1.05 | locus YLR418C, strain cdc73, active compounds read low 0.889 | locus YML016C, strain PPZ1, active compounds read low 1.04 | locus YML032C, strain rad52, active compounds read low 0.959 | locus YML124C, strain tub3, active compounds read low 1.04 | locus YMR078C, strain ctf18, active compounds read low 1.03 | locus YMR223W, strain ubp8, active compounds read low 0.969 | locus YMR307W, strain GAS1, active compounds read low 0.875 | locus YNL067W, strain RPL9B, active compounds read low 0.971 | locus YNL153C, strain GIM3, active compounds read low 0.966 | locus YNL183C, strain NPR1, active compounds read low 0.883 | locus YNL233W, strain BNI4, active compounds read low 1.02 | locus YNL250W, strain rad50, active compounds read low 1 | locus YNL271C, strain bni1, active compounds read low 0.992 | locus YNL298W, strain CLA4, active compounds read low 0.926 | locus YNL307C, strain MCK1, active compounds read low 1.02 | locus YNL322C, strain KRE1, active compounds read low 1.04 | locus YNR052C, strain pop2, active compounds read low 0.931 | locus YOL006C, strain TOP1, active compounds read low 0.944 | locus YOL012C, strain htz1 1.95 | locus YOL147C, strain pex11, active compounds read low 1.03 | locus YOR061W, strain CKA2, active compounds read low 1.01 | locus YOR069W, strain VPS5, active compounds read low 1.02 | locus YOR136W, strain idh2, active compounds read low 1.03 | locus YOR144C, strain elg1, active compounds read low 0.988 | locus YOR231W, strain MKK1, active compounds read low 0.913 | locus YOR316C, strain cot1, active compounds read low 1.03 | locus YPL055C, strain LGE1, active compounds read low 1.01 | locus YPL241C, strain CIN2, active compounds read low 1.04 | locus YPL256C, strain CLN2, active compounds read low 0.963 | locus YPR119W, strain clb2, active compounds read low 1.05 | locus YPR141C, strain kar3, active compounds read low 1.05 | locus YPR163C, strain tif3, active compounds read low 1 | locus YPR167C, strain met16, active compounds read low 1.01 | strain wtn01, active compounds read low 0.931
